These results are taken from the supplement of paper PMC4380459.

The test system of this test is tubulin (bovine brain). Kind of test: tubulin polymerization end-point dOD, fold change relative to DMSO vehicle; higher = more polymerization (stabilization). Particulars: 50 µM; 60 min; 37 °C. The method, then:
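In-vitro tubulin polymerization assay (Cytoskeleton HTS kit) with 4 mg/ml bovine brain tubulin in G-PEM buffer and compound at 50 uM (0.5% DMSO). Turbidity was read at 340 nm every minute for 1 h at 37 C. The end-point change in OD (dOD) was converted to % fold change relative to the DMSO vehicle (0%), and runs were scaled using DMSO and Taxol controls. The paper calls >20% an effect, 20-40% weak and >40% strong; positive values mean stabilization, negative values destabilization. Scale: negative = destabilization.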
`COc1cccc(/C=N/NC(=O)c2ccc(N3CCCC3=O)cc2)c1`: the “tubulin polymerization end-point dOD” value is 11.9%. On to `Nc1cccc2c1C(=O)c1cccc(NC(=O)c3ccccc3)c1C2=O`, for which the “tubulin polymerization end-point dOD” value came out at 24.7%. Turning to `CCc1ccc2nc(SCC(=O)Nc3cc(C)ccc3C)c(C#N)cc2c1`, the “tubulin polymerization end-point dOD” value is -12.2%. With `CC(C)n1ncc2cc(C(=O)Nc3cccc4c3CCCC4)cnc21`, the “tubulin polymerization end-point dOD” value is -23.5%. Consider `COc1ccc2cc(CN(Cc3ccco3)C(=O)c3cccs3)c(=O)[nH]c2c1`, for which the “tubulin polymerization end-point dOD” value worked out at 91.2%. Regarding `O=C(Nc1ccc2c(c1)OCCO2)C(=O)Nc1ccccc1Cl`, the “tubulin polymerization end-point dOD” value is 13.5%. On to `COc1ccc(CNc2c(-c3ccccc3O)nc3cnccn23)cc1`, for which the “tubulin polymerization end-point dOD” value came out at 0.31%. Regarding `COc1cc2c(cc1OC)C(c1cccs1)[NH+](CC(O)c1ccccc1)CC2` (stereo not given), the “tubulin polymerization end-point dOD” value was -40.4%. On to `COc1ccc2cc(CNc3ncnc4[nH]ncc34)ccc2c1`, for which the “tubulin polymerization end-point dOD” value is -12.6%. As for `Clc1ccc2sc(/C=C/c3cccnc3)nc2c1`, the figure is 47.1%. On to `O=C(Nc1ccc2c(c1)OCCO2)C(=O)Nc1cccc2cccnc12`, for which the “tubulin polymerization end-point dOD” value turned out to be 76%. Turning to `O=C(Nc1nc2ccccc2[nH]1)c1cccc2ccccc12`, the “tubulin polymerization end-point dOD” value is -76.4%. For `CCN(CC)c1ccc(NC(=O)C2CC=CCC2)cc1` (stereo not given), the “tubulin polymerization end-point dOD” value is -23.9%. For `Cc1cccc(Cc2cnc(NC(=O)c3sc4ccccc4c3Cl)s2)c1`, the “tubulin polymerization end-point dOD” value was found to be 81.7%. For `O=C1NC(c2c(-c3ccccc3)[nH]c3ccccc23)Nc2ccccc21` (stereo not given), the “tubulin polymerization end-point dOD” value is -92.1%. As to `Cc1cc(NC(=O)CSc2nnc3c(C)cc4c(C)ccc(C)c4n23)no1`, the “tubulin polymerization end-point dOD” value is -40.7%. Turning to `CCc1ccc2nc(SCC(=O)Nc3ccccc3C)c(C)cc2c1`, the “tubulin polymerization end-point dOD” value is -20.5%. In the case of `COc1ccc(C2=NOC(=O)/C2=N/Nc2ccc(Cl)cc2)cc1`, the “tubulin polymerization end-point dOD” value is 19%. As for `O=C(Nc1ncc(Cc2ccc(Cl)cc2)s1)c1cnccn1`, the figure is -97.6%; as for `C=CCOc1ccccc1NC(=O)c1cc(-c2c(C)nn(C)c2C)n[nH]1`, -31.9%; as for `CC(=O)c1c(C)cc(C)c(CSc2nnc(-c3ccc(F)cc3)n2C)c1C`, -75.9%. Turning to `CC1Cc2ccccc2N1C(=O)CSc1nnc(-c2cc3ccccc3cc2O)n1C` (stereo not given), the “tubulin polymerization end-point dOD” value was -10.6%. In the case of `Cc1cc2nc(/C=C/c3ccsc3)sc2cc1C`, the “tubulin polymerization end-point dOD” value was found to be 237%.

For the compound `O=C(Nc1ccc(CNc2ncnc3cc(Cl)ccc23)cc1)C1CC1`, the “tubulin polymerization end-point dOD” value was 8.64%. Regarding `COc1cc(C(=O)Nc2ccc3c(c2)Nc2ccccc2CC3)cc(OC)c1OC`, the “tubulin polymerization end-point dOD” value was -20.1%. In the case of `CCc1nnc(NC(=O)CSc2cc(C)c3cc(C)cc(C)c3n2)s1`, the “tubulin polymerization end-point dOD” value came out at 19.7%. In the case of `Cc1cccc2cc3c(N)c(C(=O)N4CCCc5ccccc54)sc3nc12`, the “tubulin polymerization end-point dOD” value was -46.4%. For the compound `COc1cccc(N2CCN(C(=O)c3cc(C4CC4)nc4ccccc34)CC2)c1`, the “tubulin polymerization end-point dOD” value is -85.1%. To `CN(C)c1ccc(/C=N/NC(=O)c2cccc(F)c2)cc1` belongs 27.6%; to `CCc1nc(SCC(=O)Nc2ccc(N(CC)CC)c(C)c2)c2ccccc2n1`, -34%; to `COc1ccc(C2(C(=O)NC(C)c3nc(-c4ccncc4)n[nH]3)CC2)cc1` (stereo not given), -41.3%. To `Cc1ccc(NC(=S)N(Cc2cc3ccc(C)cc3[nH]c2=O)CC2CCCO2)cc1` (stereo not given) belongs 97.9%; to `O=C(Nc1ccc(N2CCc3sccc3C2)nc1)c1ccccc1Br`, 14.9%.

Turning to `COc1cc(Br)c(-c2cc3cc(Cl)ccc3oc2=O)cc1OC`, the “tubulin polymerization end-point dOD” value was determined as 77.7%. `Cc1cc2ccccc2n2c(=O)n(CC(C)NC(=O)c3cnn(C)c3C)nc12` (stereo not given): the “tubulin polymerization end-point dOD” value was -1.81%. As for `Cc1cc2nc(/C=C/c3cccnc3)sc2cc1C`, the figure is -34.3%.

As to `O=c1[nH]c(/C=C/c2ccccc2)nc2sc3c(c12)CCCCC3`, the “tubulin polymerization end-point dOD” value is 16.8%.

With `Cc1ccc(NC(=O)CSc2nc3cc4c(cc3cc2C#N)OCCO4)c(C)c1`, the “tubulin polymerization end-point dOD” value is -24.1%.

As for `O=C(Nc1ncc(Cc2ccc(F)cc2)s1)c1ccc2c(c1)OCO2`, the “tubulin polymerization end-point dOD” value was 20.1%. Take `COc1ccc(Cl)cc1NC(=O)C1CCCN1C(=O)Nc1ccccc1OC` (stereo not given): the “tubulin polymerization end-point dOD” value is -2.01%.
